Experimental data as given in PubChem BioAssay (NCATS).
Records with an inconclusive call do not appear. Activity calls are given as the source filed them. The call rests on the fitted dose curve; in most records, active means well fitted cell-killing curve with a large enough effect; inconclusive means small, poorly fitted or top-dose-only effect, or effect the other way; inactive means flat fitted curve, though single readings scatter.

Key:
Experiment in all cases: Primary qHTS to identify gynecologic anti-cancer compounds using libraries of approved drugs and bioactive compounds (AID 1345084); further: nearly all actives have a fitted effect of over 55% in size
[1] = system: Hek293T; conditions: Gynecologic cancer cell panel viability, ATPlite luminescence, 48 h, control line for the selectivity index; series mostly up to 57.5 µM
Outline: (§1)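 Measured: luminescence after ATPlite addition (15 min, RT). Exposure: 48 h, 37 C, 5% CO2.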

[2] = system: JEG-3; conditions: Gynecologic cancer cell panel viability, ATPlite luminescence, 48 h; series mostly up to 57.5 µM
Outline: as §1

[3] = system: OV90; conditions: Gynecologic cancer cell panel viability, ATPlite luminescence, 48 h; series mostly up to 57.5 µM
Outline: as §1

[4] = system: PA-1; conditions: Gynecologic cancer cell panel viability, ATPlite luminescence, 48 h; series mostly up to 57.5 µM
Outline: as §1

[5] = system: SKOV3; conditions: Gynecologic cancer cell panel viability, ATPlite luminescence, 48 h; series mostly up to 57.5 µM
Outline: as §1

[6] = system: Tov-21-G; conditions: Gynecologic cancer cell panel viability, ATPlite luminescence, 48 h; series mostly up to 57.5 µM
Outline: as §1

[7] = system: Tov112D; conditions: Gynecologic cancer cell panel viability, ATPlite luminescence, 48 h; series mostly up to 57.5 µM
Outline: as §1
On the % scale 0 is the no-effect control and ±100 the full control effect.

C[C@@H]1C[C@H](O[C@@H]2O[C@H](CO[C@@H]3OC[C@](O)(CO)[C@H]3O)[C@@H](O)[C@H](O)[C@H]2O)CC(C)(C)[C@H]1/C=C/[C@@H](C)O
inactive: Potency [1] | Potency [2] | Potency [3] | Potency [4] | Potency [5] | Potency [6] | Potency [7]

C/C=C/C=C/C=C/C(=O)O[C@@H]1[C@@H](OC)C2=C(C(=O)N(C(C)C(=O)O)C2)[C@@]2(C)CCCC(C)(C)[C@H]12 (stereo not given in full)
inactive: Potency [1] | Potency [2] | Potency [3] | Potency [4] | Potency [5] | Potency [6] | Potency [7]

C/C=C(\C)C(=O)O[C@@H]1CC2[C@@H](CC=C3C[C@@H](O[C@H]4C[C@H](OC)[C@H](O[C@H]5C[C@H](OC)[C@H](O[C@H]6C[C@H](OC)[C@H](O[C@H]7C[C@@H](OC)[C@H](O[C@@H]8O[C@H](CO)[C@@H](O)[C@H](O)[C@H]8O)[C@@H](C)O7)[C@@H](C)O6)[C@@H](C)O5)[C@@H](C)O4)CC[C@@]32C)[C@@]2(O)CC[C@H](C(C)=O)[C@@]12C (stereo not given in full)
inactive: activity change, negative = cytotoxicity [1] 11.8% [at 6.55 µM] | activity change, negative = cytotoxicity [2] -0.396% [at 6.55 µM] | activity change, negative = cytotoxicity [3] 3.72% [at 6.55 µM] | activity change, negative = cytotoxicity [4] -8.02% [at 6.55 µM] | activity change, negative = cytotoxicity [5] -0.126% [at 6.55 µM] | activity change, negative = cytotoxicity [6] 2.08% [at 6.55 µM] | activity change, negative = cytotoxicity [7] -2.78% [at 6.55 µM]

C=C1C(O[C@@H]2O[C@H](CO)[C@@H](O)[C@H](O)[C@@H]2O)CC2C(C)(C)C(O)CCC2(C)C1CC/C(C)=C\CO (stereo not given in full)
inactive: Potency [1] | Potency [2] | Potency [3] | Potency [4] | Potency [5] | Potency [6] | Potency [7]

CCOC(=O)Nc1nc2ccccc2[nH]1
inactive: Potency [1] | Potency [2] | Potency [3] | Potency [4] | Potency [5] | Potency [6] | Potency [7]

CC1=C2C(=O)C=C(CO)[C@@H]2[C@H]2OC(=O)[C@H](C)[C@@H]2[C@@H](O)C1
inactive: Potency [1] | Potency [2] | Potency [3] | Potency [4] | Potency [5] | Potency [6] | Potency [7]

C=C1CC[C@H]2[C@@](C)(CCC[C@@]2(C)C(=O)O)[C@@H]1CCC(C)CCO (stereo not given in full)
inactive: Potency [1] | Potency [2] | Potency [3] | Potency [4] | Potency [5] | Potency [6] | Potency [7]

COc1cc(/C=C/C(=O)OC2[C@H](O)CC(O)(C(=O)O)C[C@H]2O)ccc1O (stereo not given in full)
inactive: Potency [1] | Potency [2] | Potency [3] | Potency [4] | Potency [5] | Potency [6] | Potency [7]

COC1C2=C(COC2=O)C2(C)CCCC(C)(CO)C2C1OC(=O)c1ccccc1 (stereo not given)
inactive: Potency [1] | Potency [2] | Potency [3] | Potency [4] | Potency [5] | Potency [6] | Potency [7]

CC/C=C\C[C@H]1C(=O)C=C[C@@H]1CCCCCCCC(=O)O
inactive: Potency [1] | Potency [2] | Potency [3] | Potency [4] | Potency [5] | Potency [6] | Potency [7]

CC(C#N)C(C)O[C@@H]1O[C@H](CO)[C@@H](O)[C@H](O)[C@H]1O (stereo not given in full)
inactive: Potency [1] | Potency [2] | Potency [3] | Potency [4] | Potency [5] | Potency [6] | Potency [7]

COC1CC(OC2CCC3(C)C(=CCC4C3CCC3(C)C(C(C)O)CCC43O)C2)OC(C)C1OC1OC(C)C(OC2OC(COC3OC(COC4OC(CO)C(O)C(O)C4O)C(O)C(O)C3O)C(O)C(O)C2O)C(OC)C1O (stereo not given)
inactive: activity change, negative = cytotoxicity [1] -3% [at 11.6 µM] | activity change, negative = cytotoxicity [2] -1.13% [at 11.6 µM] | activity change, negative = cytotoxicity [3] 3.31% [at 11.6 µM] | activity change, negative = cytotoxicity [4] 5.02% [at 11.6 µM] | activity change, negative = cytotoxicity [5] 0% [at 11.6 µM] | activity change, negative = cytotoxicity [6] -5.94% [at 11.6 µM] | activity change, negative = cytotoxicity [7] -0.956% [at 11.6 µM]

CC1(C)CCCC2(C)C1C(O)C=C(CO)C2(O)C(=O)O (stereo not given)
inactive: Potency [1] | Potency [2] | Potency [3] | Potency [4] | Potency [5] | Potency [6] | Potency [7]

CC(=O)OC(CSC1CCC(=O)OC(C)CCC(=O)C1)C(=O)O (stereo not given)
inactive: Potency [1] | Potency [2] | Potency [3] | Potency [4] | Potency [5] | Potency [6] | Potency [7]

COC(=O)C1=CO[C@@H](O[C@@H]2O[C@H](CO[C@@H]3O[C@H](COC(=O)/C=C/c4ccc(O)cc4)[C@@H](O)[C@H](O)[C@H]3O)[C@@H](O)[C@H](O)[C@H]2O)[C@@H]2C(CO)=CC[C@H]12
inactive: Potency [1] | Potency [2] | Potency [3] | Potency [4] | Potency [5] | Potency [6] | Potency [7]

CC(=O)OC1C(O)CC(O[C@@H]2O[C@H](CO)[C@@H](O)[C@H](O)[C@H]2O)C2CCC3C(=O)OC(c4ccoc4)CC3(C)C21 (stereo not given in full)
inactive: Potency [1] | Potency [2] | Potency [3] | Potency [4] | Potency [5] | Potency [6] | Potency [7]

COc1c(OC2OC(CO)C(O)C(O)C2O)ccc(O)c1C(=O)OCc1ccccc1O[C@@H]1O[C@H](CO)[C@@H](O)[C@H](O)[C@H]1O (stereo not given in full)
inactive: Potency [1] | Potency [2] | Potency [3] | Potency [4] | Potency [5] | Potency [6] | Potency [7]

CCNC(=O)CCC/C=C\C[C@@H]1[C@@H](/C=C/C(O)CCc2ccccc2)[C@@H](O)C[C@@H]1O (stereo not given in full)
inactive: Potency [1] | Potency [2] | Potency [3] | Potency [4] | Potency [5] | Potency [6] | Potency [7]

CC(O)C(O)/C=C/C=C/C(=O)O[C@@H]1C=C2COC(=O)[C@]2(O)[C@@]2(C)CCCC(C)(C)C12 (stereo not given in full)
inactive: Potency [1] | Potency [2] | Potency [3] | Potency [4] | Potency [5] | Potency [6] | Potency [7]

CC1=C2CC3OC3(C)CCC3OC3(C)CC2OC1=O (stereo not given)
inactive: Potency [1] | Potency [2] | Potency [3] | Potency [4] | Potency [5] | Potency [6] | Potency [7]
